The results in this text go back to PMC7819943, “Rice protein-binding microarrays: a tool to detect cis-acting elements near promoter regions in rice”.

Over roughly 35,000 sequences, “fluorescence intensity (a.u.)” has its median near 10,000; the highest 2% begin near 52,000. The list comes from a sample in which the highest values are over-represented; it also holds similar and randomly drawn sequences.

The assay concerns the target T1, OsWOX13 (Oryza sativa, UniProt Q5QMM3 1-267).
T1 sequence: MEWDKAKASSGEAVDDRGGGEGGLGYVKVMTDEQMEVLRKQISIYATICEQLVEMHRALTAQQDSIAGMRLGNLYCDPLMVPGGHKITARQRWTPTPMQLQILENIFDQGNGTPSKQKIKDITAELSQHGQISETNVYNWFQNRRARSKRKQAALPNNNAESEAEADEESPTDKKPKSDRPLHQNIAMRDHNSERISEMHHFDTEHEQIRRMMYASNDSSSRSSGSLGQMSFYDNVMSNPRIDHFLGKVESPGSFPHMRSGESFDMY
The assay is described as follows: protein-binding microarray (RPBM); PBS, 2% BSA, 51.3 ng/ul salmon testes DNA, 50 uM zinc acetate, 200 nM TF, 25 C, 1 h; high values mean tight binding. The note with it: protein: recombinant; tags: N-terminal polyhistidine and DsRed monomer fusion (pET32a); label: CyDye5-dUTP incorporated in the synthesized complementary strand; 3' TTTTT single-stranded linker to array surface; dsDNA, one strand shown. Summed up:
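Using Ni–NTA, transcription factors fused N-terminally to polyhistidine and DsRed were purified after expression in E. coli BL21-CodonPlus. These were incubated at 200 nM with a blocked, double-stranded custom Agilent array for 1 h at 25 °C in a buffer containing 50 µM zinc acetate, and the array was washed. The binding signal is per-feature fluorescence intensity (arbitrary units) on an Axon 4000B scanner.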
Take “TTGTAATTAGTAGGGTGATTACTATTTGGTAATCATAAGTCGGAGTCACCTAGTGCAG”: the binding signal was 33000 fluorescence intensity (a.u.).

As to “GCTTAATTGATTAATTTGCTGGACGAGGAATCTTCTATGTCGGAGTCACCTAGTGCAG”, the binding signal is 64600 fluorescence intensity (a.u.).

Regarding “ATAATATATGATTAATTAAGTTTTAATTATTACAAACTTGCGGAGTCACCTAGTGCAG”, the binding signal was 37000 fluorescence intensity (a.u.).

Regarding “AATCCATAATTAGAGAATGTTTACTGTAGCATCACATAGGCGGAGTCACCTAGTGCAG”, the binding signal was 15900 fluorescence intensity (a.u.).

Take “GATAACTGGTGTGGAGGCTGCGGCGTGGGTGGTAAAGCACCGGAGTCACCTAGTGCAG”: the binding signal was 3220 fluorescence intensity (a.u.).

Consider “ATAATAAGATTAAAATAACATTTACCCGTTGCAAAGCACGCGGAGTCACCTAGTGCAG”, for which the binding signal was 3610 fluorescence intensity (a.u.).

With “GCTCCTAACCAATCAGCGCACCCATCGTCCCAAAATCCCCCGGAGTCACCTAGTGCAG”, the binding signal is 8480 fluorescence intensity (a.u.).

As to “TGCTAGATTAAATTTTAAAACTATATTGTTCCTTTCATATCGGAGTCACCTAGTGCAG”, the binding signal was 12400 fluorescence intensity (a.u.).

“TCCGATTAATGTGGAAATTTCTAGCCTCCACAGCGAACGTCGGAGTCACCTAGTGCAG”: the binding signal is 8650 fluorescence intensity (a.u.).

Consider “GTATTAATCACATTTCATTTCAACTTTTGATTCTGATATGCGGAGTCACCTAGTGCAG”, for which the binding signal is 5200 fluorescence intensity (a.u.).

For “GTTTGATTGATTGATTTCGTGTACCATGCGGACTTCAGATCGGAGTCACCTAGTGCAG”, the binding signal was 65100 fluorescence intensity (a.u.).

With “AATTCTAATATATTTGATTGTTTCAAAATAAAGTCTTTGCCGGAGTCACCTAGTGCAG”, the binding signal was 14700 fluorescence intensity (a.u.).

Regarding “ATAATCCCTTGCGATTTATATTGAATTAATAGTTCTTGTTCGGAGTCACCTAGTGCAG”, the binding signal was 65000 fluorescence intensity (a.u.).

On to “AGAAATTGAACGTGATTAACGGGGAGGGCACTAGTGAGGCCGGAGTCACCTAGTGCAG”, for which the binding signal was 53000 fluorescence intensity (a.u.).

In the case of “CTAATTAATCCGTTATTAGCACATATGTGTTACTGTAGCACGGAGTCACCTAGTGCAG”, the binding signal is 12200 fluorescence intensity (a.u.).

In the case of “AAATCCCACTCCAATCACCACCACCTCTTCTCCAATTCCACGGAGTCACCTAGTGCAG”, the binding signal was 3840 fluorescence intensity (a.u.).

With “TTAATTATTGTGAGTAATAGATTAACGACACACGTGTTGACGGAGTCACCTAGTGCAG”, the binding signal was 23300 fluorescence intensity (a.u.).

As for “ACTGATAACTTCCAACTGATAATTGGAGAAGGAGGGTTTGCGGAGTCACCTAGTGCAG”, the binding signal is 12400 fluorescence intensity (a.u.).

As to “ATTACGTAATTAATTAAAATACAAATTTCAGCATCCTTACCGGAGTCACCTAGTGCAG”, the binding signal is 42300 fluorescence intensity (a.u.).

Turning to “AGCCTAATTAATCCGTCATCAGCAAATGTTTATTGTAGCACGGAGTCACCTAGTGCAG”, the binding signal was 29700 fluorescence intensity (a.u.).

For “CACATGTGATTGGGCCTCGAGCCTCAGCGTGCGTGCGCCCCGGAGTCACCTAGTGCAG”, the binding signal was 20400 fluorescence intensity (a.u.).

Turning to “CATTGATTGGCCAGCCGAGGTCTAGCCTCAACCTAGCGTGCGGAGTCACCTAGTGCAG”, the binding signal is 54800 fluorescence intensity (a.u.).

In the case of “CTCCCGTGCAGTTGCCAGTTGATTGGTTCAGCGTGGCTGCCGGAGTCACCTAGTGCAG”, the binding signal was 9720 fluorescence intensity (a.u.).

Regarding “ACTTCTATAATATATGTAAATTACCTTTTGGCTTTGCTGACGGAGTCACCTAGTGCAG”, the binding signal was 4500 fluorescence intensity (a.u.).

Regarding “TATAGATTAGAGAATTAGTGGAGAACAAAATATAATAAAGCGGAGTCACCTAGTGCAG”, the binding signal was 5050 fluorescence intensity (a.u.).

Take “AAAATTTAAATTTTCAGGCTTAAATTTGAAATTGATTTTACGGAGTCACCTAGTGCAG”: the binding signal was 7780 fluorescence intensity (a.u.).

For the sequence “TTAACAATATTTTAATGATTGCTCTTGTGCTTAGAAAATTCGGAGTCACCTAGTGCAG”, the binding signal is 5300 fluorescence intensity (a.u.).

Regarding “TTAAAATTGATTTTAGGGGATTTTCATCTGAGCTTATGTTCGGAGTCACCTAGTGCAG”, the binding signal was 55800 fluorescence intensity (a.u.).

Consider “CAGAATGATTGTGCTTAATTGTAAAATTGATTTTAGGATTCGGAGTCACCTAGTGCAG”, for which the binding signal was 61100 fluorescence intensity (a.u.).

With “TTTTAGGATGATTTAATTGTAAATTTAAAATTAAAATGGTCGGAGTCACCTAGTGCAG”, the binding signal was 35400 fluorescence intensity (a.u.).

As for “TGCTTTTCATGTTTATTGATTTAGGCGCACCTGTTCTGTTCGGAGTCACCTAGTGCAG”, the binding signal was 3190 fluorescence intensity (a.u.).

For “ACACAGCTAATTAGCTCTATGACTAAATGAATAAAATGACCGGAGTCACCTAGTGCAG”, the binding signal is 25800 fluorescence intensity (a.u.).

As to “TCGTCAGGTTAATCAAGGGAGGATTGAACGAGATTTCGTGCGGAGTCACCTAGTGCAG”, the binding signal was 5920 fluorescence intensity (a.u.).

Turning to “TGATCTAATCAATGACAGCGACTTGGTTCCATGTTCTTCCCGGAGTCACCTAGTGCAG”, the binding signal was 12300 fluorescence intensity (a.u.).

On to “TATTCAATAACTAAATTAATGCCTGATTTACGTTGTTCGTCGGAGTCACCTAGTGCAG”, for which the binding signal is 17400 fluorescence intensity (a.u.).

Consider “TCTTAATTTCTATCAATAATTTAATTTAGCATATAATAACCGGAGTCACCTAGTGCAG”, for which the binding signal is 31300 fluorescence intensity (a.u.).

On to “ATTGATGATTTAATGAAACTAATTTGATATTGTAGATGTTCGGAGTCACCTAGTGCAG”, for which the binding signal was 48300 fluorescence intensity (a.u.).

In the case of “CCACTAACAGTCTAACAACATGATAAGGCCTCCGCAACCACGGAGTCACCTAGTGCAG”, the binding signal was 3920 fluorescence intensity (a.u.).

“AGCCTAATTACGCCATGATTTGACAATGTGGTGCTACAGTCGGAGTCACCTAGTGCAG”: the binding signal is 58300 fluorescence intensity (a.u.).

In the case of “TTGAGCCTAATTACGCCATGATTTGACAATGTGATGCTACCGGAGTCACCTAGTGCAG”, the binding signal is 40200 fluorescence intensity (a.u.).

For the sequence “ATTTGATTGACGAGGTATAGTAAAATGCGTCAACTTATGTCGGAGTCACCTAGTGCAG”, the binding signal was 63200 fluorescence intensity (a.u.).

“AGCCTAATTACGTCATGATTTGACAATGTAATGATACCGTCGGAGTCACCTAGTGCAG”: the binding signal was 53500 fluorescence intensity (a.u.).

With “CTAATTACGTCATGATTTGACAATGTGGTGTGGTGCTACACGGAGTCACCTAGTGCAG”, the binding signal is 37500 fluorescence intensity (a.u.).

As for “TGTATGCGATTTGATTAAACTTTTAAAATGTTGATTATTACGGAGTCACCTAGTGCAG”, the binding signal was 4680 fluorescence intensity (a.u.).

“TGTAAATATATTATGATTGTAGTATAACTTATATAGTATTCGGAGTCACCTAGTGCAG”: the binding signal is 10900 fluorescence intensity (a.u.).

As for “GAGCCTAATTACGCCATGATTTGACAATGTGGTGCTACAGCGGAGTCACCTAGTGCAG”, the binding signal was 39300 fluorescence intensity (a.u.).

On to “AACTAAAATTACATATGTAAATTTAGTTGATATGACATGTCGGAGTCACCTAGTGCAG”, for which the binding signal was 24600 fluorescence intensity (a.u.).

In the case of “GATATGATATTGACACATGATATGTAATTATATATAGAGCCGGAGTCACCTAGTGCAG”, the binding signal is 11400 fluorescence intensity (a.u.).

For the sequence “GCCTAATTACGCCATGATTTGATAATGTGGTGCTACAGTACGGAGTCACCTAGTGCAG”, the binding signal was 41800 fluorescence intensity (a.u.).

“AAAATTGATATGTAATTATGACACACTTACGTCGGATATGCGGAGTCACCTAGTGCAG”: the binding signal is 64500 fluorescence intensity (a.u.).

For “CCTGACATCTCTCAATCGGACGGTGGATACCACCTCACCGCGGAGTCACCTAGTGCAG”, the binding signal is 3620 fluorescence intensity (a.u.).

As to “CGGTCATCAATCTCATCAGCTACATCCCAAAGGGGAATCACGGAGTCACCTAGTGCAG”, the binding signal was 5580 fluorescence intensity (a.u.).

As for “ATTTGATTTAAAACCTCAGTTTTCGATTGAGAGAAAATATCGGAGTCACCTAGTGCAG”, the binding signal is 4350 fluorescence intensity (a.u.).

Regarding “CTGTCAATCTGCATATATCTGTCTCTCTTACTCACTAACACGGAGTCACCTAGTGCAG”, the binding signal was 8750 fluorescence intensity (a.u.).
